# According to PubChem BioAssay:
# Active and inactive are the calls of the source. Unless noted, no rule for the calls is given here.
# Columns and labels:
# [1] = tested on: Wnt5a (protein binding on small-molecule microarray); experiment: Wnt5a binders on small-molecule microarray, primary screen, biophysical, 635/667 nm fluorescence (AID 1142); settings: 635 nm fluorescence, higher = more signal;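 also: fluorescence read at 667 nm with signal to noise per printed feature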
# [2] = cell viability in Huh7 cells, primary screen, cytotoxicity control for HCV replication inhibitor project, CellTiter-Glo luminescence, basal, 48 h (AID 1143); settings: Huh7 HCV replicon, higher = more signal, called active from +8 up or from −8 down;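 also: Huh7 hepatoma cells carrying a hepatitis C replication reporter with no stimulus; test concentration not given here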
# [3] = P. aeruginosa biofilm formation inhibitors, primary screen, PAO1 strain, BacTiter-Glo luminescence, LB-PBS (AID 1144); settings: 12 h, higher = more signal
# [4] = CREB reporter modulators without forskolin, primary screen, cell-based, PC12, CRE-LacZ reporter, unstimulated (AID 1145); settings: no forskolin, luminescence, 4.5 h, higher = more signal, called active from +8 up or from −8 down
# [5] = CREB reporter modulators under forskolin, primary screen, cell-based, PC12, CRE-LacZ reporter, forskolin-stimulated (AID 1146); settings: luminescence, 4.5 h, higher = more signal, called active from +8 up or from −8 down;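 also: PC12 cells with 6xCRE LacZ reporter stimulated by forskolin 10 µM; beta-galactosidase reporter signal reflecting CREB driven transcription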
# [6] = target: Streptavidin (Streptomyces avidinii) (UniProt P22629); experiment: streptavidin binders on small-molecule microarray, primary screen, artefact control for SMM compound annotation, biophysical, 635/667 nm fluorescence (AID 1147); settings: streptavidin binding, higher = more signal;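 also: signal reflects streptavidin binding to arrayed compounds as a control protein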
# Sequence of Streptavidin (Streptomyces avidinii) (P22629 whole entry, looked up): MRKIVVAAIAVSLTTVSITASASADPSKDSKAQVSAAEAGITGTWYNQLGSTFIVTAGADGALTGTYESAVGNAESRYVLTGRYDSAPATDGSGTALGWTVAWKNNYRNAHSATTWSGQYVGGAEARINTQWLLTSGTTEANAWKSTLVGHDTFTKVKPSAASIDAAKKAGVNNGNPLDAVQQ
# [7] = small-molecule binders of probe aInhba, primary screen, biochemical, small-molecule microarray, 635/667 nm fluorescence (AID 1148); settings: higher = more signal;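 also: score merges 667nm spot fluorescence with signal-to-noise for antibody binding to printed compounds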
# Torsin-1A (Homo sapiens) [8] = target: Torsin-1A (Homo sapiens) (UniProt O14656); experiment: torsin A binders from cell lysate, primary screen, small-molecule microarray, wild-type, 635/667 nm (AID 1149); settings: COS7 hTOR1A-WT lysate, 635 nm fluorescence, higher = more signal
# Sequence of Torsin-1A (Homo sapiens) (O14656 whole entry, looked up): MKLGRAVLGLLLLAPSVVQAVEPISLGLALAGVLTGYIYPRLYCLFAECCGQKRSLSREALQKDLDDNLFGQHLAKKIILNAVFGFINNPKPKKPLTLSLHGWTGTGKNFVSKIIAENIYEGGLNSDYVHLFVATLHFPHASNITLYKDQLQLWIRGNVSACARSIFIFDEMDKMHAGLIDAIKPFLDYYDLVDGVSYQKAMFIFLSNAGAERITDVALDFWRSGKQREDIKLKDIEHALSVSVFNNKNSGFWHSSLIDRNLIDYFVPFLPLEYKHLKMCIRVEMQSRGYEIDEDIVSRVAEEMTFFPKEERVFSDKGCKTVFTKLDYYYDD
# Torsin-1A (Homo sapiens) [9] = target: Torsin-1A (Homo sapiens) (UniProt O14656); experiment: small-molecule binders of mutant TOR1A in lysate, primary screen, cell lysate, small-molecule microarray, COS7 lysate, 635/667 nm fluorescence (AID 1150); settings: COS7 hTOR1A mutant lysate, 635 nm fluorescence, higher = more signal;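 also: score pools 667 nm emission and signal to noise measuring lysate protein binding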
# [10] = tested on: Sonic hedgehog protein (Shh); experiment: small-molecule binders of Shh protein, primary screen, biochemical, small-molecule microarray, 635/667 nm fluorescence (AID 1151); settings: small-molecule microarray binding, 635 nm fluorescence; higher = more signal;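 also: Shh protein binding to compounds spotted on small-molecule microarray slides; score combines spot fluorescence intensity with signal-to-noise across triplicate slides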
# [11] = E. coli DRC41 culture turbidity changes, primary screen, E. coli filamentation inducer project, strain DRC41, OD650, 48 h (AID 1152);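 also: E. coli MC1000 strain DRC41 lacking acrAB efflux pump and sulA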; settings: E. coli DRC41 (acrAB sulA), higher = more signal, called active from +8 up or from −8 down
# [12] = small-molecule binders of probe aLefty1, primary screen, biochemical, small-molecule microarray, 635/667 nm fluorescence (AID 1153); settings: higher = more signal;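 also: score merges spot fluorescence with signal-to-noise ratio from the scanned slide images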
# [13] = PSAC antagonists in infected red cells, primary screen, cell-based, P. falciparum Indochina, OD700, 1 h (AID 1154); settings: P. falciparum Indochina infected RBC osmotic lysis, higher = more signal, called active from +8 up or from −8 down
# [14] = PSAC antagonists in infected red cells, primary screen, cell-based, P. falciparum Indochina, OD700, 2 h (AID 1155);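 also: lysis reports solute entry through the parasite surface anion channel PSAC; channel blockers reduce lysis of infected cells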; settings: P. falciparum Indochina infected erythrocytes, osmotic lysis OD700; higher = more signal, called active from +8 up or from −8 down
# [15] = osmotic lysis modulators in infected erythrocytes, primary screen, PSAC antagonist project, cell-based, P. falciparum Indochina, OD700, 3 h (AID 1156); settings: higher = more signal, called active from +8 up or from −8 down
# [16] = PSAC antagonists in infected red cells, primary screen, cell-based, P. falciparum Indochina, OD700, 18 h (AID 1157); settings: P. falciparum Indochina infected erythrocytes, osmotic lysis OD700, 18 h; higher = more signal, called active from +8 up or from −8 down
# [17] = modulators of S6 phosphorylation in cells, primary screen, cell-based, A549, cytoblot, luminescence, serum-stimulated (AID 1158); settings: A549 phospho-S6 cytoblot, 5 h, higher = more signal;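 also: serum-stimulated A549 lung adenocarcinoma cells; signal is phosphorylated S6 detected by cytoblot immunostaining with HRP secondary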
# [18] = target: NADPH oxidase 2 (Homo sapiens) (UniProt P04839); experiment: NOX2-dependent H2O2 signal modulators, primary screen, NOX inhibitor project, cell-based, HEK293-NOX2, PMA-stimulated, Amplex Red fluorescence (AID 1159); settings: 45 min, higher = more signal, called active from +8 up or from −8 down; also: test concentration not given here
# Sequence of NADPH oxidase 2 (Homo sapiens) (P04839 whole entry, looked up): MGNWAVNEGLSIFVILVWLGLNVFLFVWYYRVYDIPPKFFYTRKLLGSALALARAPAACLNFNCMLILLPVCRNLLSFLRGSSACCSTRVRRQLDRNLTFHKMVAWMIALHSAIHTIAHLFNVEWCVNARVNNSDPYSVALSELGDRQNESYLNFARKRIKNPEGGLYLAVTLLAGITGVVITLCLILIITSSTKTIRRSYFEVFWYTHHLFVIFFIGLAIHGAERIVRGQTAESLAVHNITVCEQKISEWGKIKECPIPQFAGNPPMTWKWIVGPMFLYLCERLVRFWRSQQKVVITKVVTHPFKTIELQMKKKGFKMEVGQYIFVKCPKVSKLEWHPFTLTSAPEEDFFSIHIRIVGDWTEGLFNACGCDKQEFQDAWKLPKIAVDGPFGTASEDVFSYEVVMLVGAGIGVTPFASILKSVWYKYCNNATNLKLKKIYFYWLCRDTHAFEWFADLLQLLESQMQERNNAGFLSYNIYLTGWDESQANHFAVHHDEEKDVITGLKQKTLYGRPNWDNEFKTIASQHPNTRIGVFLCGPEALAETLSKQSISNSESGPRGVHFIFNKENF
# [19] = target: NADPH oxidase 4 (Homo sapiens) (UniProt Q9NPH5); experiment: NOX4-dependent H2O2 signal modulators, primary screen, NOX inhibitor project, cell-based, HEK293-NOX4, tetracycline-induced, Amplex Red fluorescence (AID 1160); settings: 45 min, higher = more signal, called active from +8 up or from −8 down
# Sequence of NADPH oxidase 4 (Homo sapiens) (Q9NPH5 whole entry, looked up): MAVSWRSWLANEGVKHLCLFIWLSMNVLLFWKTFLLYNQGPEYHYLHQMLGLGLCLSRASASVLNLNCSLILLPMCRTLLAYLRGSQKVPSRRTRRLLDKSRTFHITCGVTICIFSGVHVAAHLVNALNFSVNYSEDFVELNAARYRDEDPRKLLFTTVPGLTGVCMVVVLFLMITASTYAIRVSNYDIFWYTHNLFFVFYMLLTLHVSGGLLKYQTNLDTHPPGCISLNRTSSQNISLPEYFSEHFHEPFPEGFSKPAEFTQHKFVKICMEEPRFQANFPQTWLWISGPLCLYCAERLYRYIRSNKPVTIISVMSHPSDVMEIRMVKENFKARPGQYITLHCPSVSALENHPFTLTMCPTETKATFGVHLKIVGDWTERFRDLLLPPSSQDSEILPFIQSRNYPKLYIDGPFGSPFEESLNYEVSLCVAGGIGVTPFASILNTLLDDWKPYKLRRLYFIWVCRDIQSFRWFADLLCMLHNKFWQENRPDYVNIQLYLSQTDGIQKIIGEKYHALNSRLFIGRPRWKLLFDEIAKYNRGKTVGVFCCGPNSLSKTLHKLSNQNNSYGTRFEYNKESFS
# [20] = target: NADPH oxidase 5 (Homo sapiens) (UniProt Q96PH1); experiment: NOX5-dependent H2O2 signal modulators, primary screen, NOX inhibitor project, cell-based, HEK293-NOX5, Amplex Red fluorescence (AID 1161); settings: HEK293-NOX5, ionomycin, 45 min, higher = more signal
# Sequence of NADPH oxidase 5 (Homo sapiens) (Q96PH1 whole entry, looked up): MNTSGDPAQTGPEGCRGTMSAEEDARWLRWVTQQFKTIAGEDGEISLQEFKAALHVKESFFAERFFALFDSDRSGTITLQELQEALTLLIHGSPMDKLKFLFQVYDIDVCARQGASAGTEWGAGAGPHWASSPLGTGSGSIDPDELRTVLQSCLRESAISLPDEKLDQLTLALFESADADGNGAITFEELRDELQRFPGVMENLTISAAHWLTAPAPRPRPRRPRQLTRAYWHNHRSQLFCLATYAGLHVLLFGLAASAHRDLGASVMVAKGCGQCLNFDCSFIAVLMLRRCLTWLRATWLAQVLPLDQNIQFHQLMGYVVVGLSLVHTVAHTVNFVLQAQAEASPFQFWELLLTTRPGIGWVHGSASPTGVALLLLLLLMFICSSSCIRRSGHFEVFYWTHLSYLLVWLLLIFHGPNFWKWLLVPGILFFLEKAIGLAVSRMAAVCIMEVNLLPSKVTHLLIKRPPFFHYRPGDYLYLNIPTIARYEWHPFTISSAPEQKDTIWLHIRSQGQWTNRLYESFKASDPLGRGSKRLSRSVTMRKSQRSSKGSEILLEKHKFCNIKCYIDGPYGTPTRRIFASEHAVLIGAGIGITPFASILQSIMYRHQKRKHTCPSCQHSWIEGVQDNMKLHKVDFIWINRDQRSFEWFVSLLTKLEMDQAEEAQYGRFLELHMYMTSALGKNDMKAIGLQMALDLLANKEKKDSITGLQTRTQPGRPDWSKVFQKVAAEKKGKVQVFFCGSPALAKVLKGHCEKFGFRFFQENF
smiles,measurement,setting,value
C[C@@H]1CC[C@H]2C(=O)OC(Cc3ccccc3)CN2[C@H]1c1ccc(Br)cc1 (stereo not given in full),composite z-score,[1],-0.0444
same,z-score,[2],-0.395 (inactive)
same,z-score,[3],0.7 (inactive)
same,z-score,[4],1.2 (inactive)
same,z-score,[5],-0.517 (inactive)
same,composite z-score,[6],0.221
same,composite z-score,[7],-0.0963
same,composite z-score,Torsin-1A (Homo sapiens) [8],0.172
same,composite z-score,Torsin-1A (Homo sapiens) [9],-0.0439
same,composite z-score,[10],0.513
same,z-score,[11],0.283 (inactive)
same,composite z-score,[12],-0.0111
same,z-score,[13],1.96 (inactive)
same,z-score,[14],0.728 (inactive)
same,z-score,[15],-0.23 (inactive)
same,z-score,[16],0.54 (inactive)
same,z-score,[17],-0.0843
same,z-score,[18],0.379 (inactive)
same,z-score,[19],0.268 (inactive)
same,z-score,[20],0.151
Cc1ccc2[nH]c3nc(CCCn4ccnc4-c4ccccc4)nnc3c2c1,composite z-score,[1],0.181
same,z-score,[2],-0.317 (inactive)
same,z-score,[3],0.892 (inactive)
same,z-score,[4],-0.435 (inactive)
same,z-score,[5],-0.815 (inactive)
same,composite z-score,[6],0.857
same,composite z-score,[7],0.157
same,composite z-score,Torsin-1A (Homo sapiens) [8],0.443
same,composite z-score,Torsin-1A (Homo sapiens) [9],0.807
same,composite z-score,[10],1.18
same,z-score,[11],0.369 (inactive)
same,composite z-score,[12],0.0072
same,z-score,[13],8.16 (active)
same,z-score,[14],0.751 (inactive)
same,z-score,[15],0.632 (inactive)
same,z-score,[16],0.322 (inactive)
same,z-score,[17],-0.903
same,z-score,[18],-0.137 (inactive)
same,z-score,[19],-0.375 (inactive)
same,z-score,[20],-1.14
CCOC(=O)[C@H](CC(C)C)NC(=O)CCC1CC(OC(=O)NCc2ccc3c(c2)OCO3)CC2(CCCC(COC(=O)NCCOc3ccccc3)O2)O1 (stereo not given in full),composite z-score,[1],0.278
same,z-score,[2],-0.705 (inactive)
same,z-score,[3],-0.393 (inactive)
same,z-score,[4],0.293 (inactive)
same,z-score,[5],0.179 (inactive)
same,composite z-score,[6],0.282
same,composite z-score,[7],-0.0719
same,composite z-score,Torsin-1A (Homo sapiens) [8],0.314
same,composite z-score,Torsin-1A (Homo sapiens) [9],0.387
same,composite z-score,[10],1.87
same,z-score,[11],-0.832 (inactive)
same,composite z-score,[12],0.0882
same,z-score,[13],0.339 (inactive)
same,z-score,[14],-0.35 (inactive)
same,z-score,[15],-0.118 (inactive)
same,z-score,[16],-0.193 (inactive)
same,z-score,[17],0.128
same,z-score,[18],1.02 (inactive)
same,z-score,[19],-1.63 (inactive)
same,z-score,[20],-0.0957
Cc1cc(C)c(-c2cc([C@H](C)ON=C[C@@H](C)[C@H](OCc3ccccc3)C(C)C)on2)c(C)c1,composite z-score,[1],-0.18
same,z-score,[2],-0.295 (inactive)
same,z-score,[3],1.45 (inactive)
same,z-score,[4],0.0944 (inactive)
same,z-score,[5],-0.549 (inactive)
same,composite z-score,[6],0.0366
same,composite z-score,[7],-0.242
same,composite z-score,Torsin-1A (Homo sapiens) [8],-0.477
same,composite z-score,Torsin-1A (Homo sapiens) [9],-0.273
same,composite z-score,[10],-0.16
same,z-score,[11],-0.3 (inactive)
same,composite z-score,[12],-0.0501
same,z-score,[13],0.859 (inactive)
same,z-score,[14],0.541 (inactive)
same,z-score,[15],-0.831 (inactive)
same,z-score,[16],0.195 (inactive)
same,z-score,[17],-0.408
same,z-score,[18],-0.467 (inactive)
same,z-score,[19],-0.299 (inactive)
same,z-score,[20],-0.45
